The nature of assay [1]: qHTS assay to identify small molecule agonists of H2AX (AID 1224845; active means well fitted activation curve with a large enough effect in the signal ratio in the repeat runs, not every such curve was filed as active; the % refers to the signal ratio). The method in brief: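 Phospho-H2AX Ser139 measured by HTRF (ex 320 nm; em 665 and 620 nm) after 24 hr antibody incubation. Compounds, 15 concentrations, 0.76% DMSO, were applied to CHO-K1 cells for 3hr at 37C before lysis.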
On the technique in general: qHTS replaces the single test concentration by a dilution series.

Assay [2] in a line: qHTS assay to identify small molecule agonists of the hypoxia (HIF-1) signaling pathway (AID 1224846; active means well fitted activation curve with a large enough effect in the signal ratio in the repeat runs, not every such curve was filed as active; the % refers to the signal ratio). A digest of the protocol:
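ME-180 HRE-bla reporter cells; compounds in DMSO, 17 h at 37C; read-out beta-lactamase via CCF4-AM FRET.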

Assay [3] in a line: qHTS assay to identify small molecule agonists of H2AX - cell viability counter screen (AID 1224847; calls by dose curve; further: top concentration of the series differs between compounds; nearly all actives have a fitted effect of over 30% in size). A digest of the protocol: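 We seed wild-type CHO-K1 cells overnight, treat them for 3 hr at 37C with compounds in 15-concentration series, and quantify remaining viability by CellTiter-Glo luminescence.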
A short description of assay [4]: qHTS RealTime-Glo MT Cell Viability Assay in HEK293 cells - 32 hour (AID 1224868). Further: top concentration of the series differs between compounds; nearly all actives have a fitted effect of over 50% in size. The method in brief: (§1)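 Quantitative high-throughput screen of the Tox21 10K library in HEK293: cells and RealTime-Glo reagents plated together, compound added at 5 h, luminescence monitored through 40 h at 37 C.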
A short description of assay [5]: A CellTox Green Cytotoxicity Assay to monitor cytotoxicity in HEK293 cells - 0 hour (AID 1224869). Further: nearly all actives have a fitted effect of over 50% in size. A digest of the protocol: (§2)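 Real-time, in one plate: 600 HEK293 cells/well with dead-cell DNA dye, pinned compound after 5 h, 37 C incubation over 40 h; viable cells give no appreciable fluorescence.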
A short description of assay [6]: qHTS RealTime-Glo MT Cell Viability Assay in HepG2 cells - 40 hour (AID 1224870). Further: nearly all actives have a fitted effect of over 50% in size. The method in brief:
(§3)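 Real-time viability: cells seeded at 600 per well together with NanoLuc and cell-permeant prosubstrate, compounds added after 5 h incubation. Luminescence tracked at 0, 8, 16, 24, 32 and 40 h of exposure.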

Assay [7] in a line: A CellTox Green Cytotoxicity Assay to monitor cytotoxicity in HEK293 cells - 40 hour (AID 1224871). Further: nearly all actives have a fitted effect of over 45% in size. The method in brief: as §2
Assay [8] in a line: qHTS RealTime-Glo MT Cell Viability Assay in HEK293 cells - 16 hour (AID 1224872). Further: top concentration of the series differs between compounds; nearly all actives have a fitted effect of over 50% in size. A digest of the protocol:
as §1

Assay [9] in a line: qHTS RealTime-Glo MT Cell Viability Assay in HepG2 cells - 8 hour (AID 1224873). Further: nearly all actives have a fitted effect of over 55% in size. A digest of the protocol: as §3
A short description of assay [10]: qHTS RealTime-Glo MT Cell Viability Assay in HEK293 cells - 40 hour (AID 1224874). Further: nearly all actives have a fitted effect of over 50% in size. Particulars: RealTime-Glo luminescence; max response: stronger effect = lower value. The method in brief: (§4)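 Kinetic, non-lysing viability readout. Seed HEK293 (600/well) with reagent, incubate 5 h at 37 C/5% CO2, pin 23 nL compound in DMSO, incubate at 37 C, read luminescence at 0, 8, 16, 24, 32, 40 h.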

Assay [11] can be described thus: A CellTox Green Cytotoxicity Assay to monitor cytotoxicity in HEK293 cells - 24 hour (AID 1224875). Further: series mostly up to about 77 µM; nearly all actives have a fitted effect of over 45% in size. A digest of the protocol: as §2
The nature of assay [12]: A CellTox Green Cytotoxicity Assay to monitor cytotoxicity in HepG2 cells - 16 hour (AID 1224876). Further: nearly all actives have a fitted effect of over 45% in size. The method in brief: (§5)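 Cytotoxicity was tracked as dead-cell DNA fluorescence in HepG2 cells treated with test compounds at 37 C; each time-point value comes from one kinetic series spanning 0, 8, 16, 24, 32 and 40 h.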
A short description of assay [13]: qHTS RealTime-Glo MT Cell Viability Assay in HepG2 cells - 32 hour (AID 1224877). Further: nearly all actives have a fitted effect of over 55% in size. The method in brief: (§6)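 Compound treatment began 5 h after plating HepG2 cells (600/well) with NanoLuc luciferase and prosubstrate. Plates stayed at 37 C for 40 h; luminescence was captured at six time points, 0 h through 40 h.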
Assay [14] in a line: A CellTox Green Cytotoxicity Assay to monitor cytotoxicity in HepG2 cells - 24 hour (AID 1224878). Further: nearly all actives have a fitted effect of over 45% in size. The method in brief: as §5
A short description of assay [15]: A CellTox Green Cytotoxicity Assay to monitor cytotoxicity in HepG2 cells - 40 hour (AID 1224879). Further: nearly all actives have a fitted effect of over 40% in size. The method in brief: as §5
Assay [16] is described as follows: qHTS RealTime-Glo MT Cell Viability Assay in HEK293 cells - 0 hour (AID 1224880). Further: nearly all actives have a fitted effect of over 45% in size. Further: potency means the concentration at half of the fitted maximal effect. The method in brief:
as §4

The nature of assay [17]: A CellTox Green Cytotoxicity Assay to monitor cytotoxicity in HEK293 cells - 32 hour (AID 1224881). Further: nearly all actives have a fitted effect of over 40% in size. The method in brief: as §2
Assay [18] in a line: qHTS RealTime-Glo MT Cell Viability Assay in HepG2 cells - 24 hour (AID 1224867). Further: nearly all actives have a fitted effect of over 50% in size. A digest of the protocol: as §6
A short description of assay [19]: qHTS assay to identify small molecule antagonists of the estrogen related receptor (ERR) signaling pathway from Tox21 library (AID 1224848). Further: nearly all actives have a fitted effect of over 50% in size. A digest of the protocol: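 ERR cell line, 2,000 cells/well. 6 h settle, then compound (DMSO) added; 18 h at 37 C; ONE-Glo luminescence after 30 min RT.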
Assay [20] is described as follows: qHTS assay to identify small molecule agonists of the estrogen related receptor (ERR) signaling pathway from Tox21 library (AID 1224849; calls by dose curve; further: nearly all actives have a fitted effect of over 15% in size). The method in brief:
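Luciferase activity in ERR pathway reporter cells served as the agonist readout; exposure lasted 18 h at 37 C, with ONE-Glo detection after 30 min at room temperature.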

The structures appear in SMILES notation. A number with no mark means an inactive call. Results filed as inconclusive are left out. Calls of active or inactive are those of the source. Unless noted, the call rests on the fitted dose curve; in most records, active means well fitted curve in the direction sought with a large enough effect in the repeat runs; inconclusive means weak or mixed curves; inactive means no such curve, though single readings can be large; an effect the other way counts as inactive or inconclusive.
On the % scale 0 is the no-effect control and ±100 the full control effect.

Regarding `NC(=O)N1c2ccccc2CC(=O)c2ccccc21`, the Potency entry in assay [1], in assay [4], in assay [6], in assay [7], in assay [8] and in assay [13] was “inactive” each time. The Potency result in assay [15] and in assay [16] was “inactive” in each case. For the same compound, the compound was classed as inactive in [2], in [3], in [5], in [9], in assay [11] and in assay [12]. The outcome in assay [14] and in assay [17] was inactive. Besides, in assay [10], the max response is 2.12%.
`COC(=O)Nc1ccc(Cl)c(Cl)c1`: the Potency result in [1], in assay [6], in assay [7], in [13] and in [16] was “inactive” throughout. Besides, the compound was called inactive in assay [2], in assay [3], in [18], in assay [5], in [9] and in [11]. Also, the outcome in [12] and in assay [17] was inactive. Further, the max response in assay [10] was -27.2%.
Consider `OCCc1ccccn1`, for which the Potency entry in assay [1], in [4], in assay [7], in assay [8], in [13] and in assay [15] was “inactive” throughout. For the same compound, the Potency result in assay [16] is “inactive”. Besides, the result in assay [2], in assay [3], in assay [18], in assay [5], in [9] and in assay [11] was inactive. For the same compound, the call in assay [12], in assay [14] and in assay [17] was inactive. Further, in assay [10], the max response is 3.13%.
For the compound `CCCCc1ccc2c(n1)[C@@H](c1ccc(OC)cc1C[C@H](C)C(=O)O)[C@H](C(=O)O)[C@H]2c1ccc2c(c1)OCO2`, the Potency result in assay [1], in assay [4], in assay [6], in assay [7], in assay [8] and in assay [13] was “inactive” each time. Also, in [16], the Potency entry is “inactive”. For the same compound, the call in [2], in assay [3], in [18], in assay [5], in assay [9] and in [12] was inactive. Moreover, the call in assay [14] and in [17] was inactive. Further, the max response in [10] was 0.185%.
On to `CCCCS(=O)(=O)N[C@@H](Cc1ccc(OCCCCC2CCNCC2)cc1)C(=O)O`, for which the Potency result in [1], in assay [4], in assay [7], in assay [8], in assay [13] and in assay [16] was “inactive” each time. Also, the compound was classed as inactive in assay [2], in assay [3], in assay [18], in [5], in [9] and in [12]. Moreover, the compound was called inactive in assay [14]. The max response in assay [10] was -0.348%.
As for `CCC(C(=O)NC(=O)NC(C)=O)c1ccccc1` (configuration not stated), the Potency result in assay [1], in assay [19], in assay [4], in assay [6], in [7] and in [8] was “inactive” each time. Moreover, the Potency entry in [13], in [15] and in [16] was “inactive” in each case. For the same compound, the outcome in [2], in assay [20], in assay [18], in assay [5], in [9] and in assay [11] was inactive. The outcome in assay [12], in [14] and in assay [17] was inactive. In [10], the max response is -7.54%.
In the case of `CO[Si](C)(OC)c1ccccc1`, the Potency entry in [1], in assay [19], in [4], in [6], in assay [7] and in assay [8] was “inactive” throughout. The Potency result in assay [13], in assay [15] and in assay [16] was “inactive” in each case. In addition, the compound was called inactive in assay [2], in assay [20], in assay [18], in assay [5], in assay [9] and in [11]. Besides, the outcome in assay [12], in assay [14] and in [17] was inactive. The max response in [10] was -2.44%.
Consider `CCCC(=O)O[C@]1(C(=O)CC)CC[C@H]2[C@@H]3CCC4=CC(=O)CC[C@]4(C)[C@H]3[C@@H](O)C[C@@]21C`, for which the Potency result in assay [1], in [6], in assay [7], in assay [8], in assay [13] and in [15] was “inactive” in each case. Further, the compound was called inactive in assay [2], in assay [3], in assay [18], in [5], in assay [9] and in assay [11]. Further, the call in [12], in assay [14] and in assay [17] was inactive. In assay [16], the Potency was 12 µM (active).

These data come from PubChem BioAssay (Tox21).
